Bioassay records from PubChem.
BAZ2B inh: blocks human BAZ2B; Q9UIF8; AlphaScreen BAZ2B-H3K14Ac peptide displacement; Potency, µM (top dose mostly 114 µM), hits mostly inhibitors; 4.4% of 360,000 active; AID 504333; further: nearly all actives have a fitted effect of over 60% in size
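Compounds, titrated to a top concentration of 110 uM, were incubated 30 min at room temperature with preformed BAZ2B/acetyl-K14 H3 peptide complex (50 nM each). Proximity signal was measured by AlphaScreen after 20 min with beads.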
HP1b chromo inh: blocks HP1-beta chromodomain binding to methylated histone tails. AlphaScreen HP1-beta / biotin-H3K9me3 peptide binding. Potency, µM (highest dose often 114 µM), actives largely listed as inhibitors. 0.56% of 390,000 active. AID 540317; further: nearly all actives have a fitted effect of over 70% in size
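Compound inhibition of the preformed complex between 50 nM HP1-beta and 50 nM biotinylated H3K9me3 peptide was read by AlphaScreen. Buffer was PBS pH 7.4 with 0.01% Tween-20. Incubations ran 30 min at room temperature, with 10 ug/mL donor/acceptor beads.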
L3MBTL1 block: inhibitors of human L3MBTL1; Q9Y468; AlphaScreen L3MBTL1–H3K9me1 peptide binding; Potency, µM (series often up to 57.1 µM), actives largely listed as inhibitors; 0.66% of 230,000 active; further: nearly all actives have a fitted effect of over 60% in size
Target sequence (Q9Y468 whole entry, looked up): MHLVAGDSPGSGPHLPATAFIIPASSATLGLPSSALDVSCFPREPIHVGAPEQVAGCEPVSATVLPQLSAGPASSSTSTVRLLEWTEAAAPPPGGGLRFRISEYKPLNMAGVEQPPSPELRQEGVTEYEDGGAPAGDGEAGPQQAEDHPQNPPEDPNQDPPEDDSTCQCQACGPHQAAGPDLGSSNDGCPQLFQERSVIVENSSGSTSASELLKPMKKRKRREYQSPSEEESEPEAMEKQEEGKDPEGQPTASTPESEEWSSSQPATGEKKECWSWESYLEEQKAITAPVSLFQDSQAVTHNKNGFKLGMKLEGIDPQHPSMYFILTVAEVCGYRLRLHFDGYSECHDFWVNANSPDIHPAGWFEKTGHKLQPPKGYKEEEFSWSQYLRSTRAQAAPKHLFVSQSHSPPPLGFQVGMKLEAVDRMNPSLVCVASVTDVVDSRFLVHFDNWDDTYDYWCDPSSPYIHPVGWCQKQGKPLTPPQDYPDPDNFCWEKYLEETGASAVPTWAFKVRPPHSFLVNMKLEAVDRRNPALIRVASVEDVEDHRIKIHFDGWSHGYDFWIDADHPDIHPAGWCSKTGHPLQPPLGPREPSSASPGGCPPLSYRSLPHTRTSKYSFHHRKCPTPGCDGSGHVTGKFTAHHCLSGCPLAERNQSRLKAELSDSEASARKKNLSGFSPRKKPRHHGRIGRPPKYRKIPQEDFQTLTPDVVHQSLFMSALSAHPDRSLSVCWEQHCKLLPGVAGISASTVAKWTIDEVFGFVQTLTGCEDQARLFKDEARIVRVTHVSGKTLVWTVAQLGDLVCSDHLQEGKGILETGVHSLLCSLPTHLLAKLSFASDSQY
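Displacement of a biotinylated histone H3(1-15) peptide monomethylated at Lys9 (75 nM) from L3MBTL1 (50 nM) was measured by AlphaScreen after a 30 min room-temperature compound incubation; cefsulodin titration served as intraplate control.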
JMJD2A Tudor: JMJD2A Tudor domain (human) inhibition; Potency, µM (highest dose often 114 µM), usual class: inhibitors; O75164; 4.4% of 390,000 active; AID 504339; AlphaScreen JMJD2A-Tudor / H3K4me3 peptide binding; further: nearly all actives have a fitted effect of over 50% in size
Sfp inh: blocks B. subtilis Sfp PPTase activity | Potency, µM, usual class: inhibitors | Q9F4F7 | 3.5% of 310,000 active | Biochemical Sfp PPTase activity, qHTS;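 further: the enzyme is Sfp with the accession as filed and its product quenches rhodamine fluorescence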
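With Hepes-Na pH 7.6 buffer containing 10 mM MgCl2, Sfp (15 nM) modified BHQ-2-YbbR (12.5 uM) using rhodamine-CoA (5 uM). Two reads 30 minutes apart at 525/598 nm yielded each well's rate.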
G9a inh: inhibitors of human histone lysine methyltransferase G9a. 8.8% of 350,000 active. G9a H3K9 monomethylation, AlphaScreen, 2 h. Potency, µM (series often up to 102 µM), usual class: inhibitors. Q96KQ7; further: nearly all actives have a fitted effect of over 75% in size
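Compounds were preincubated with 20 nM G9a for 15 min, after which biotinylated H3K9 peptide (500 nM) and SAM (20 uM) started a 2 h room-temperature reaction. Monomethylated product was quantified by antibody-based AlphaScreen chemiluminescence.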
Large screens that a line does not name were inactive; ! = repeats disagree. Only some compounds are listed: those with a hit (about 12% of all), similar ones and a draw of the others. The call rests on the fitted dose curve; in most records, active means well fitted curve in the direction sought with a large enough effect; inconclusive means small, poorly fitted or top-dose-only effect, or another doubt; inactive means no such curve, though single readings can be large; an effect the other way counts as inactive or inconclusive.

CCCCC(=O)NNC(=S)NC(=O)c1cccc([N+](=O)[O-])c1	BAZ2B inh inconclusive, HP1b chromo inh inconclusive, JMJD2A Tudor 22µM (no result: G9a inh)
C[C@]12CCC(=O)C=C1CCC1C2C(O)C[C@]2(C)C1CC[C@]2(O)C(=O)CO (some centres undefined)	none (no result: BAZ2B inh, HP1b chromo inh, L3MBTL1 block, JMJD2A Tudor)
CCCCC(=O)NNC(=S)NCc1ccccc1	none
O=C(NCC(c1ccco1)N1CCc2ccccc21)c1ccccc1Br (centres undefined)	BAZ2B inh inconclusive, JMJD2A Tudor inconclusive (no result: Sfp inh)
Cc1ccc(S(=O)(=O)/N=C(/NC(=S)Nc2ccccc2)c2ccccc2)cc1	G9a inh inconclusive (no result: L3MBTL1 block)
COc1cc(Cl)c(C)cc1NC(=O)c1cnc(N2CCOCC2)c2ccccc12	none (no result: L3MBTL1 block, Sfp inh)
O=C(CCl)c1cc2c3c(c1)CC(=O)N3CCC2	BAZ2B inh inconclusive, G9a inh 50.1µM (no result: L3MBTL1 block)
COc1ccccc1CCNC(=O)C(=O)NCC(c1ccco1)S(=O)(=O)c1ccccc1 (centres undefined)	none (no result: L3MBTL1 block, Sfp inh)
COc1ccc(N2CCN(C(c3ccccc3F)c3sc4nc(-c5ccco5)nn4c3O)CC2)cc1 (centres undefined)	BAZ2B inh 39.8µM, HP1b chromo inh inconclusive, JMJD2A Tudor inconclusive, G9a inh inconclusive (no result: L3MBTL1 block, Sfp inh)
Cc1ccc(C(c2sc3nc(-c4ccco4)nn3c2O)N2CCN(c3ccc(F)cc3)CC2)cc1 (centres undefined)	HP1b chromo inh inconclusive, JMJD2A Tudor inconclusive (no result: L3MBTL1 block, Sfp inh)
COc1ccc(C(=O)CSC2=NS(=O)(=O)c3cc(Cl)ccc3N2)cc1	G9a inh 56.2µM (no result: Sfp inh)
Cc1ccc(C(=O)NCCC(=O)NCc2ccco2)cc1	G9a inh inconclusive (no result: L3MBTL1 block)
COc1ccc(CCNC(=O)c2cc3c(=O)[nH]c4ccc(C)cc4c3s2)cc1OC	none (no result: L3MBTL1 block, Sfp inh)
Cc1ccc2c(c1)c(C1=NC(=S)NC1=O)c(O)n2C	Sfp inh 39.8µM, G9a inh 39.8µM (no result: L3MBTL1 block)
CCOC(=O)c1[nH]c(C)c(C(=O)NC2CCCCC2)c1C	G9a inh 79µM (no result: L3MBTL1 block)
CCN(CC)c1ccc(N2C(=O)CSC2=S)cc1	HP1b chromo inh inconclusive, JMJD2A Tudor 50µM
Cc1ccc(S(=O)(=O)NCC(c2ccco2)N2CCc3ccccc32)cc1 (centres undefined)	BAZ2B inh inconclusive, JMJD2A Tudor inconclusive, G9a inh 39.8µM (no result: Sfp inh)
CCOC(=O)c1sc2nc(CSc3nc4ccccc4n3CC)[nH]c(=O)c2c1C	none
CC(=O)NC(c1ccc(C)cc1)c1cc([N+](=O)[O-])c2cccnc2c1O (centres undefined)	BAZ2B inh 4.47µM, L3MBTL1 block 5.01µM, JMJD2A Tudor 14.1µM, Sfp inh inconclusive, G9a inh 35.5µM
CCCCCC(=O)NNC(=S)NC(C)=O	JMJD2A Tudor 45µM, Sfp inh 79µM, G9a inh 18µM
Cc1noc(C)c1-c1ccc2ncnc(NCc3cccs3)c2c1	none (no result: BAZ2B inh, HP1b chromo inh, L3MBTL1 block, JMJD2A Tudor)
CCCCN(C(=O)Cc1ccc(S(=O)(=O)N2CCOCC2)s1)c1c(N)n(CCCC)c(=O)[nH]c1=O	G9a inh 56.2µM (no result: Sfp inh)
COc1ccc(Nc2nc(NCc3ccco3)nc(N/N=C/c3ccccc3)n2)cc1	BAZ2B inh 79µM, JMJD2A Tudor inconclusive, G9a inh inconclusive
O=C(CC12CC3CC(C1)CC(CC(=O)NC1=NCCS1)(C3)C2)NC1=NCCS1	none
CC1(c2ccc3noc(-c4ccc(Cl)cc4)c3c2)OCCO1	Sfp inh inconclusive
COc1ccccc1N1C(=O)N(C(C)=O)C2C1Nc1ccccc1N2C (centres undefined)	JMJD2A Tudor inconclusive, G9a inh 7.08µM (no result: BAZ2B inh)
COc1cc(C2c3c(-c4c(C)cc(C)cc4O)n[nH]c3C(=O)N2Cc2ccco2)cc(OC)c1OC (centres undefined)	none (no result: L3MBTL1 block, Sfp inh)
Cc1c(C(=O)N(Cc2cccc(F)c2)C2CCS(=O)(=O)C2)oc2cc(Br)ccc12 (centres undefined)	none (no result: L3MBTL1 block, Sfp inh)
COc1cc2c(s1)c1cnn(Cc3ccccc3F)c(=O)c1n2C	none (no result: BAZ2B inh, HP1b chromo inh, L3MBTL1 block, Sfp inh, G9a inh)
C=CCn1c(SCc2nc3sc(C(=O)O)c(C)c3c(=O)[nH]2)nnc1-c1ccccc1	BAZ2B inh inconclusive, JMJD2A Tudor 25µM, G9a inh inconclusive
COc1ccc2nc(N3CCCC3)c(C#N)cc2c1	none (no result: L3MBTL1 block)
COc1cccc(C(=O)NNC(=O)C(=O)N2CCCCC2)c1	G9a inh 50µM
